Experimental data reported in ChEMBL document CHEMBL3988442, “University of Dundee, Small-Polar-MMV Screening Library” (2021).
Out of some 69,000 compounds screened, about 420 (0.61%) showed an effect of 50% or more. The entries come from a sample that favours strong results as a whole.

The compounds below were run against T1, Histidine--tRNA ligase (Leishmania infantum) (UniProt A4I591) (assay: Leishmania infantum Histidine tRNA synthetase (LdHisRS)). Details: 30 µM.
T1 sequence (whole entry): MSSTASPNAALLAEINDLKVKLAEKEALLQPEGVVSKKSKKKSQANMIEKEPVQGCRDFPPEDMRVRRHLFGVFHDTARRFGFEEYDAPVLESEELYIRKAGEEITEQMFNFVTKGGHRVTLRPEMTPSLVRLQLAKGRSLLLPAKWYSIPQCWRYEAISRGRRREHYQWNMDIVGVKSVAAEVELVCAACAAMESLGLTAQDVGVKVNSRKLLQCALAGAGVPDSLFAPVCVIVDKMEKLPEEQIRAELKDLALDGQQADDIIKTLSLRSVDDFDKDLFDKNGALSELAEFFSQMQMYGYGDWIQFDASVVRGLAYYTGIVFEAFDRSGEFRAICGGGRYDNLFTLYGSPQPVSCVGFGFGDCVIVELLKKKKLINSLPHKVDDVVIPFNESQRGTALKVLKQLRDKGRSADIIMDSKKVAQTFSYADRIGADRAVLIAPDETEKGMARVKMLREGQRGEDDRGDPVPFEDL
Type: functional
Set-up: scale not given: in the data most compounds retested in dose-response had high values

With `CC(=O)N1CCCC1c1cccc(Cc2ccccc2F)n1` (stereo not given) as the compound, how does the Percent Effect read?
Its Percent Effect is 0%.

With `NC(=O)CS(=O)(=O)Cc1csc(-c2ccccc2)n1` as the compound, how does the Percent Effect read?
Its Percent Effect is 53%.

How did the Percent Effect turn out when `CCS(=O)(=O)N1C[C@H]2CN(Cc3cccnc3)C(=O)[C@H]2C1` was run?
Its Percent Effect is 0%.

For `CCn1nc(C)c(CN(CCOC)C(=O)c2ccccc2N(C)C)c1C`, which Percent Effect is on record?
The Percent Effect was 21.7%.

Which Percent Effect does the source give for `CN(C)c1nc2c(c(N3CCc4ccccc4C3)n1)CCNC2` here?
The Percent Effect was 58.6%.

`CCOCC(=O)N1C[C@@H]2CC[C@H](Oc3ccccc3)[C@@H]2C1` was tested. Which Percent Effect did it give?
Its Percent Effect is 26.3%.

How did the Percent Effect turn out when `COc1ccnc(N2C[C@@H]3CC[C@H](C2)N(CC2CCC2)C3=O)n1` was run?
The Percent Effect was 19.4%.

How did the Percent Effect turn out when `COc1ccc(CN2C[C@H]3CN(Cc4ccncc4)C(=O)[C@H]3C2)cc1` was run?
Its Percent Effect is 21.4%.

How did the Percent Effect turn out when `Cc1ncc(CN2Cc3ccccc3O[C@]3(CC[C@H](CO)CC3)C2)cn1` was run?
The Percent Effect was 11.1%.

For `CC(Nc1nc(-c2ccccc2)nc2c1CCNCC2)c1nccs1` (stereo not given), which Percent Effect is on record?
The Percent Effect was 19.7%.

Which Percent Effect does the source give for `Cc1nc(CN2C[C@@H]3CN(C(=O)C4(C#N)CC4)C[C@@H]3C2=O)cs1` here?
The Percent Effect was 26.5%.

For `CS(=O)(=O)N[C@@H]1CN(C(=O)c2cccnc2)[C@@H]2CCCO[C@@H]21`, which Percent Effect is on record?
The Percent Effect was 8.26%.

For `Cc1ccccc1OCC1CCCN(c2cc(N)nc(N)n2)C1` (stereo not given), which Percent Effect is on record?
The Percent Effect was 72.3%.

With `CSc1ccc(C(CN)N2CCc3sccc3C2)cc1` (stereo not given) as the compound, how does the Percent Effect read?
The Percent Effect was 71.4%.

With `CC(C)n1nc2c(cc1=O)CN(c1ncnc3ccccc13)CC2` as the compound, how does the Percent Effect read?
Its Percent Effect is 18.9%.

Which Percent Effect does the source give for `CC(=O)N1CCN(C(=O)Nc2ccc(Cl)cc2)[C@H]2CS(=O)(=O)C[C@H]21` here?
The Percent Effect was 8.2%.

`CCS(=O)(=O)N1CCC2(CC1)CC[C@@]1(C(=O)N(C)C)CN(C(C)=O)C[C@@H]21` was tested. Which Percent Effect did it give?
Its Percent Effect is 12.8%.

Which Percent Effect does the source give for `CCC1=N[C@@]2(CC[C@@H]3CN(Cc4ccccc4C)C[C@@H]32)C(=O)N1C` here?
The Percent Effect was 10%.

How did the Percent Effect turn out when `CC(=O)N1CCC2(CC1)CC[C@@]1(C(=O)N(C)C)CN(S(C)(=O)=O)C[C@@H]21` was run?
Its Percent Effect is 13.2%.

With `CCS(=O)(=O)N1CC[C@@H]2[C@@H](CCC(=O)N2CCc2ccccc2)C1` as the compound, how does the Percent Effect read?
Its Percent Effect is 9.38%.

Which Percent Effect does the source give for `Cc1noc(C)c1CNc1cccc(C(=O)N2CCCC(O)C2)c1` (stereo not given) here?
The Percent Effect was 27.4%.

For `CC(C)NC(=O)[C@]12COC[C@H]1CN(Cc1cnn(C)c1)C2`, which Percent Effect is on record?
The Percent Effect was 12.5%.

For `Cn1nc2c(cc1=O)CN(Cc1nnc(C3CC3)o1)CC2`, which Percent Effect is on record?
Its Percent Effect is 97.9%.

How did the Percent Effect turn out when `COc1cccn(CC(=O)N2CCCC3(CCCCC3)C2)c1=O` was run?
The Percent Effect was 110%.

Which Percent Effect does the source give for `CN(C)S(=O)(=O)N1C[C@@H]2CC[C@H](C1)N(CCC(=O)NCc1ccco1)C2` here?
The Percent Effect was 13.6%.

`O=C(c1ccco1)N1C[C@H]2CCCN(Cc3ccoc3)[C@H]2C1` was tested. Which Percent Effect did it give?
Its Percent Effect is 16.4%.

For `COc1cccc(CNc2cc(C)nc(-c3ccncc3)n2)c1OC`, which Percent Effect is on record?
Its Percent Effect is 52%.

How did the Percent Effect turn out when `O=C(Cc1csc(-c2ccco2)n1)N1CCN(c2cnccn2)CC1` was run?
The Percent Effect was 56.8%.

With `Cn1cccc1C(=O)N[C@@H]1CN(Cc2ccsc2)[C@@H]2COC[C@@H]21` as the compound, how does the Percent Effect read?
Its Percent Effect is 20%.

`NC(=O)c1cnc2n1CCN(C(=O)c1cccc(Cn3cccn3)c1)C2` was tested. Which Percent Effect did it give?
The Percent Effect was 12.6%.

For `Cc1nnc([C@]23COC[C@H]2CN(Cc2cnn(C)c2)C3)o1`, which Percent Effect is on record?
Its Percent Effect is 27.4%.

How did the Percent Effect turn out when `CCN(CC)Cc1cn2c(n1)CN(C(=O)c1cnccn1)CC2` was run?
The Percent Effect was 9.02%.

Which Percent Effect does the source give for `Cc1c(-c2c(-c3ccccc3)ncn2[C@H](CO)C(=O)O)cnn1C` here?
Its Percent Effect is 7.85%.

Which Percent Effect does the source give for `COCCN1C(=O)[C@H]2CC[C@@H]1CN(S(=O)(=O)c1cccc(Cl)c1)C2` here?
Its Percent Effect is 0%.

With `Cc1csc(CNc2cccc(OCCN3CCCC3)c2)n1` as the compound, how does the Percent Effect read?
The Percent Effect was 23.2%.

For `Cc1cc(=O)n(CC(=O)Nc2cccc(Cl)c2)nc1C`, which Percent Effect is on record?
Its Percent Effect is 2.4%.

Which Percent Effect does the source give for `CC(CCc1ccccc1)NC(=O)Nc1cnn(CC(N)=O)c1` (stereo not given) here?
Its Percent Effect is 24.3%.

Which Percent Effect does the source give for `CNC(=O)N1CCC2(CC1)CC[C@@]1(C(=O)NC)CN(S(C)(=O)=O)C[C@@H]21` here?
Its Percent Effect is 9.72%.

How did the Percent Effect turn out when `CNC(=O)CN1CC[C@H]2CN(C(=O)c3ccc(C)cc3)C[C@H]2C1` was run?
The Percent Effect was 9.72%.

`O=C1CC2(CCN(Cc3ccc(C(F)(F)F)nc3)CC2)CN1` was tested. Which Percent Effect did it give?
The Percent Effect was 15.4%.

Which Percent Effect does the source give for `c1ccc(-c2cc(CN3CCCC(Cn4cncn4)C3)on2)cc1` (stereo not given) here?
The Percent Effect was 8.55%.

Which Percent Effect does the source give for `CNC[C@H]1CC[C@H](c2cc(CN(C)S(=O)(=O)N(C)C)n(C)n2)CC1` here?
The Percent Effect was -50%.

With `Cc1c(CN2CCCCC2)c(O)n(CCO)c(=O)c1C#N` as the compound, how does the Percent Effect read?
The Percent Effect was 55.9%.

How did the Percent Effect turn out when `O=C(c1cnccn1)N1CCN2C[C@H](OCc3ccccc3)C[C@H]2C1` was run?
Its Percent Effect is 15.1%.

With `CC(C)(C)c1cc(CN2C[C@H]3CC[C@@H]2CN(Cc2cscn2)C3)n[nH]1` as the compound, how does the Percent Effect read?
Its Percent Effect is 11.5%.

How did the Percent Effect turn out when `Cc1cc(=O)n(C)cc1NC(=O)Cc1cccc(F)c1` was run?
Its Percent Effect is 68.5%.

`CNC(=O)[C@H]1C[C@@H]2CN(S(=O)(=O)c3ccccc3)C[C@@H]2N1C(C)=O` was tested. Which Percent Effect did it give?
The Percent Effect was 14.2%.

`CCCS(=O)(=O)N1C[C@H](N(C)Cc2ccco2)[C@@H]2OCCC[C@@H]21` was tested. Which Percent Effect did it give?
Its Percent Effect is 9%.

`Cc1cc(C(=O)Nc2cccn(Cc3ccc(F)cc3)c2=O)on1` was tested. Which Percent Effect did it give?
The Percent Effect was 84.1%.

How did the Percent Effect turn out when `O=C(c1cnccn1)N1CCN2C[C@H](OCC3CC3)C[C@H]2C1` was run?
The Percent Effect was 15.1%.

For `NCC(c1ccc(Cl)cc1)N1CCc2sccc2C1` (stereo not given), which Percent Effect is on record?
The Percent Effect was 13.7%.

For `CC(C)(C)NC[C@@H]1CCC[C@@H]2CN(Cc3csnn3)C[C@@H]21`, which Percent Effect is on record?
Its Percent Effect is 17.1%.

For `CS(=O)(=O)N[C@@H]1CN(C(=O)c2ccccn2)C[C@@H]2CCCO[C@@H]21`, which Percent Effect is on record?
Its Percent Effect is 15.6%.

Which Percent Effect does the source give for `NC(=O)N1C[C@@H]2CN(C(=O)c3ccco3)C[C@@H]2C1` here?
Its Percent Effect is 15.5%.

For `CCCN1C[C@H]2CC[C@@H]1CN(Cc1cccc(O)c1)C2`, which Percent Effect is on record?
Its Percent Effect is 32.9%.
